The text below walks through data of PubChem BioAssay (Tox21).

Activity calls are given as the source filed them. Unless noted, calls come from the whole dose curve; as a rule, active = well fitted curve in the direction sought with a large enough effect in the repeat runs; inconclusive = weak or mixed curves; inactive = no such curve, though single readings can be large; an effect the other way counts as inactive or inconclusive.

Experiment [1] in a line: qHTS assay to identify small molecule antagonists of the glucocorticoid receptor (GR) signaling pathway - cell viability counter screen (AID 720693). Note: nearly all actives have a fitted effect of over 55% in size.
A short description of experiment [2]: qHTS assay for identifying genotoxic compounds that show differential cytotoxicity against isogenic chicken DT40 cell lines with known DNA damage response pathways - wild type cell line (AID 743012). Note: nearly all actives have a fitted effect of over 60% in size. Note: potency is the fitted concentration of half-maximal effect. Summed up:
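300 wt DT40 cells/well; cpd (DMSO) pintool-transferred after ~0.5 h at 37 C/5% CO2; 40 h incubation; CellTiter-Glo added, 30 min RT; luminescence read.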
A general note: qHTS replaces the single test concentration by a dilution series.

A short description of experiment [3]: qHTS assay for identifying genotoxic compounds that show differential cytotoxicity against isogenic chicken DT40 cell lines with known DNA damage response pathways - Rev3 mutant cell line (AID 743014). Note: nearly all actives have a fitted effect of over 55% in size. Note: potency is the fitted concentration of half-maximal effect.
Experiment [4] is described as follows: qHTS assay for identifying genotoxic compounds that show differential cytotoxicity against isogenic chicken DT40 cell lines with known DNA damage response pathways - Rad54/Ku70 mutant cell line (AID 743015). Note: nearly all actives have a fitted effect of over 60% in size. Note: potency is the fitted concentration of half-maximal effect.
Experiment [5] is described as follows: qHTS assay to identify small molecule antagonists of the androgen receptor (AR) signaling pathway - cell viability counter screen (AID 743033; note: nearly all actives have a fitted effect of over 45% in size).
A short description of experiment [6]: qHTS assay to identify small molecule antagonists of the thyroid receptor (TR) signaling pathway - cell viability counter screen (AID 743064). Note: nearly all actives have a fitted effect of over 50% in size. Note: potency is the fitted concentration of half-maximal effect. Summed up: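 Plate GH3.TRE-Luc cells; incubate 4 h at 37 °C; add compound, then T3 to 1 nM final; incubate 23.5 h; add CellTiter-Fluor; incubate 30 min at 37 °C, 5% CO2; read fluorescence.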
The nature of experiment [7]: qHTS assay to identify small molecule antagonists of the thyroid receptor (TR) signaling pathway (AID 743065). Note: nearly all actives have a fitted effect of over 55% in size. Note: potency is the fitted concentration of half-maximal effect. Put shortly: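 Antagonism measured as loss of luciferase signal in GH3 cells stably carrying a TRE-luciferase reporter, co-treated with compound and T3 (1 nM final) for 23.5 h at 37 C. Viability was read in the same well by CellTiter-Fluor.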
Experiment [8] concerns thyroid hormone receptor (rat, GH3 cells). Briefly: qHTS assay to identify small molecule agonists of the thyroid receptor (TR) signaling pathway (AID 743066; calls by dose curve).
Experiment [9] deals with Estrogen receptor (Homo sapiens) (UniProt P03372). Kind of experiment: qHTS assay to identify small molecule antagonists of the estrogen receptor alpha (ER-alpha) signaling pathway (AID 743069; active = well fitted curve in the direction sought with a large enough effect in the signal ratio in the repeat runs, not every such curve was filed as active; inconclusive = weak or mixed curves, or effect the other way; inactive = no such curve, though single readings can be large or run the other way; the % refers to the signal ratio; note: potency is the fitted concentration of half-maximal effect). Put shortly: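 Antagonist mode: compounds in DMSO were co-added with 17beta-estradiol to ER-alpha-bla HEK293 cells (2% charcoal-stripped serum) and left 18 h at 37C. Reporter inhibition was measured as FRET fluorescence after 2 h LiveBLAzer substrate at room temperature.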
Chain of Estrogen receptor (Homo sapiens) (P03372 whole entry, looked up): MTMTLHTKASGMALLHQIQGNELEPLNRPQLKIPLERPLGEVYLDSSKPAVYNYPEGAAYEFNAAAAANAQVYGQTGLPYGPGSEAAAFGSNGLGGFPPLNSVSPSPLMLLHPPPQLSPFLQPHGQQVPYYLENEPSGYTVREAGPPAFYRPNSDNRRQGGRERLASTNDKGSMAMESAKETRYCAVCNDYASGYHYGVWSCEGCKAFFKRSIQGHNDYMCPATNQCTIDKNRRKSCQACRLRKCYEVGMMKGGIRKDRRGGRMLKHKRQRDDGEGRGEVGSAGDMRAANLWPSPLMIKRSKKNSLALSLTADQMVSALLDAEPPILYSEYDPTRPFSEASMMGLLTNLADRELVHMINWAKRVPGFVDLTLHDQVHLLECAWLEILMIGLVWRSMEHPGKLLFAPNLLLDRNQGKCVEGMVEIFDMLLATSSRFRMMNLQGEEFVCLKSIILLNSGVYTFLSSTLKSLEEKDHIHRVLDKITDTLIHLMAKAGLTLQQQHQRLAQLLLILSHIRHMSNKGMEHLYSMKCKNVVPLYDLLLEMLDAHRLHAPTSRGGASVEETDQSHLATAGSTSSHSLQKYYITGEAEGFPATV

A short description of experiment [10]: qHTS assay to identify small molecule antagonists of the estrogen receptor alpha (ER-alpha) signaling pathway - cell viability counter screen (AID 743074; calls by dose curve;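 note: HEK293 cells carrying ER-alpha-UAS-bla reporter stimulated with 17beta-estradiol; nearly all actives have a fitted effect of over 45% in size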).
The target in experiment [11] is Estrogen receptor (Homo sapiens) (UniProt P03372). Briefly: qHTS assay to identify small molecule agonists of the estrogen receptor alpha (ER-alpha) signaling pathway (AID 743075; calls by dose curve;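 note: HEK293 GripTite cells with ER-alpha and UAS-driven beta-lactamase reporter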).
For experiment [12] the target is unchanged. Briefly: qHTS assay to identify small molecule agonists of the estrogen receptor alpha (ER-alpha) signaling pathway using the BG1 cell line (AID 743079). Note: nearly all actives have a fitted effect of over 20% in size.
Experiment [13] can be described thus: qHTS assay to identify small molecule antagonists of the estrogen receptor alpha (ER-alpha) signaling pathway using the BG1 cell line (AID 743080; calls by dose curve;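 note: BG1 cells stimulated with 17beta-estradiol alongside compound; series mostly up to about 70 µM; nearly all actives have a fitted effect of over 25% in size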). Summed up: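 Quantitative HTS on the Tox21 10K library: BG1 cells with endogenous ER-alpha and ERE-luciferase reporter, 17beta-estradiol stimulation, 21.5 h compound exposure, luminescence endpoint with parallel fluorescence cytotoxicity counter-read.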

Experiment [14] can be described thus: qHTS assay to identify small molecule antagonists of the estrogen receptor alpha (ER-alpha) signaling pathway using the BG1 cell line - cell viability counter screen (AID 743081).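 Note: compound given together with 17beta-estradiol as the ER stimulus; series mostly up to about 70 µM; nearly all actives have a fitted effect of over 45% in size.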
A further experiment addresses Aromatase (Homo sapiens) (UniProt P11511). Kind of experiment: qHTS assay to identify aromatase inhibitors (AID 743083). Note: nearly all actives have a fitted effect of over 55% in size. Note: potency is the fitted concentration of half-maximal effect.
For experiment [15], the target named is Androgen receptor (Homo sapiens) (UniProt P10275). Kind of experiment: qHTS assay to identify small molecule antagonists of the androgen receptor (AR) signaling pathway (AID 743035; active = well fitted inhibition curve with a large enough effect in the signal ratio in the repeat runs, not every such curve was filed as active; inconclusive = weak or mixed curves, or effect the other way; inactive = no such curve, though single readings can be large or run the other way; the % refers to the signal ratio; note: potency is the fitted concentration of half-maximal effect). Summed up: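 In this cell-based reporter screen, compounds were tested in concentration series against R1881-activated HEK293 cells expressing beta-lactamase under UAS control; after 16 h at 37C, FRET substrate was added and fluorescence read 2 h later.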
Chain of Androgen receptor (Homo sapiens) (P10275 whole entry, looked up): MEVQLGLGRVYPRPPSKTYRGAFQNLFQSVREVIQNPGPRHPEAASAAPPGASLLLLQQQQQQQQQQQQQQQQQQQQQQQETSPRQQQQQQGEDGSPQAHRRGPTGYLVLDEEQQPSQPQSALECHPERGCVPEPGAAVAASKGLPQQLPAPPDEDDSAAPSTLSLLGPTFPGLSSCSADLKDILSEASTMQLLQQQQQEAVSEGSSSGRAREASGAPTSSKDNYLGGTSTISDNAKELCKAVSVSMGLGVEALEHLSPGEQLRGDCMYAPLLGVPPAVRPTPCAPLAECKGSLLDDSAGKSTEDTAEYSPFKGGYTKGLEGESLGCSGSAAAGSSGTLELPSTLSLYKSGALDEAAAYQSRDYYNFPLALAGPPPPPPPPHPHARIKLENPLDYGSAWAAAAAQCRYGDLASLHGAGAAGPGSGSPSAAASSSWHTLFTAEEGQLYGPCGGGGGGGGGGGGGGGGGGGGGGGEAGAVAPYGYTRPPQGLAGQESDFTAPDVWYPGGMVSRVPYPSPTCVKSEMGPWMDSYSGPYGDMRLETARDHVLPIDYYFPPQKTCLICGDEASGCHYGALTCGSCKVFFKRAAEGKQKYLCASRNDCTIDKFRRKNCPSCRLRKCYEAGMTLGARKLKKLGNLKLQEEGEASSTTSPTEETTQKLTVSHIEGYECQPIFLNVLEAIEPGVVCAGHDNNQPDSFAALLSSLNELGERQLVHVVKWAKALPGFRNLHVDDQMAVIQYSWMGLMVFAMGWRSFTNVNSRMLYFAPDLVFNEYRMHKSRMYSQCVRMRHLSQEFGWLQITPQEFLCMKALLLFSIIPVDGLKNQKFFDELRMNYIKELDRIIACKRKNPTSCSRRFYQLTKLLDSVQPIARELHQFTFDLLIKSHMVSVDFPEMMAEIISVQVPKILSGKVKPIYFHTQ

Experiment [16] has the same target. Briefly: qHTS assay to identify small molecule agonists of the androgen receptor (AR) signaling pathway (AID 743036; active = well fitted activation curve with a large enough effect in the signal ratio in the repeat runs, with a control signal flat, not every such curve was filed as active; inconclusive = weak or mixed curves, or effect the other way; inactive = no such curve, though single readings can be large or run the other way; the % refers to the signal ratio). Summed up: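 Reporter line: GeneBLAzer AR-UAS-bla-GripTite (HEK293). Steps: plate cells, 4 h rest, add compounds, 16 h at 37C, add LiveBLAzer B/G substrate, 2 h at RT, read fluorescence.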
Experiment [17] shares this target. Kind of experiment: qHTS assay to identify small molecule agonists of the androgen receptor (AR) signaling pathway using the MDA cell line (AID 743040; note: nearly all actives have a fitted effect of over 20% in size). Summed up: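 Luciferase agonist assay: 16 h compound exposure at 37C without CO2 in MDA-kb2 AR-luc cells, whose MMTV promoter responds to both AR and GR. Luminescence measured after 30 min room-temperature incubation with ONE-Glo.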

Experiment [18] has the same target. Kind of experiment: qHTS assay to identify small molecule antagonists of the androgen receptor (AR) signaling pathway using the MDA cell line (AID 743042; note: nearly all actives have a fitted effect of over 55% in size; note: potency is the fitted concentration of half-maximal effect). Put shortly: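 Antagonist mode: compounds plus R1881 agonist added to MDA-kb2 AR-luc cells, incubated 16 h at 37C. Luciferase reporter luminescence quantified, with multiplexed CellTiter-Fluor readout for cell viability.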

Experiment [19] is described as follows: qHTS assay to identify small molecule antagonists of the androgen receptor (AR) signaling pathway using the MDA cell line - cell viability counter screen (AID 743041; note: nearly all actives have a fitted effect of over 45% in size). Put shortly:
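Viability read by CellTiter-Fluor fluorescence in the same wells as the antagonist screen, added after 15.5 h of a 16 h, 37C exposure. Human breast carcinoma MDA-kb2 AR-luc cells, compounds co-dosed with agonist R1881.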

Chain of Aromatase (Homo sapiens) (P11511 whole entry, looked up): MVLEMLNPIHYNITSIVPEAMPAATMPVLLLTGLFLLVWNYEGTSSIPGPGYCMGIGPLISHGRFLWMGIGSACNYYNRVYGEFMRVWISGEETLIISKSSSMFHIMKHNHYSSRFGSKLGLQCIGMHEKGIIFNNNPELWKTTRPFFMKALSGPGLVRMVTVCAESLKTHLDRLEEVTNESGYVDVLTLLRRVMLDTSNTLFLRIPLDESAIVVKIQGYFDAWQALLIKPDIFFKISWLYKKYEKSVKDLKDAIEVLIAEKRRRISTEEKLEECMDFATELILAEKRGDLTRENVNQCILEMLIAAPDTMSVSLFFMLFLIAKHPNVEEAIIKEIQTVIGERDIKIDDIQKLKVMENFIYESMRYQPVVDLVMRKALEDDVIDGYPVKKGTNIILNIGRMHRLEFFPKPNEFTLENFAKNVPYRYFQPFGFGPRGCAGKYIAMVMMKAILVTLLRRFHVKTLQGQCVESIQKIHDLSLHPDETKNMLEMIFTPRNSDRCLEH

On to `CN(N=O)c1ccc([N+](=O)[O-])cc1`, for which the Potency entry in experiment [1], in experiment [2], in experiment [3], in [4], in [5] and in experiment [6] was “inactive” in each case. Also, the Potency result in [7], in experiment [8], in [9], in experiment [10], in experiment [11] and in [12] was “inactive” throughout. Further, the Potency result (in experiment [13]; in [14]; with Aromatase (Homo sapiens)) was “inactive” in each case.

With `C[C@@H]1CC[C@H]2[C@@H](C)C(=O)O[C@@H]3O[C@@]4(C)CC[C@@H]1[C@]32OO4`, the Potency entry in [1], in experiment [17], in experiment [8], in [10] and in [14] was “inactive” throughout. For the same compound, the Potency was 0.422 µM (active) in [2]; 0.473 µM (active) in experiment [3]; 0.237 µM (active) in experiment [4]; 1.69 µM (active) in [15]; 1.33 µM (active) in experiment [18]; 5.96 µM (active) in experiment [6]. Besides, the Potency in experiment [7] was 2.37 µM (active). The compound was called inactive in experiment [16].

As to `CCCCc1c(C)nc(NCC)nc1OS(=O)(=O)N(C)C`, the Potency entry in experiment [1], in [5], in experiment [8], in experiment [9], in experiment [10] and in [11] was “inactive” each time. Also, the Potency result with Aromatase (Homo sapiens) is “inactive”. Besides, the Potency in [2] was 15.4 µM (active); in [3], 19.3 µM (active); in experiment [4], 15.4 µM (active).

Take `COP(=O)(OC)O/C(=C/Cl)c1cc(Cl)c(Cl)cc1Cl`: the Potency entry in experiment [1], in [17], in experiment [19], in [8] and in experiment [14] was “inactive” in each case. For the same compound, the Potency is 64.6 µM (active) in [2]; 28.8 µM (active) in experiment [3]; 64.6 µM (active) in experiment [4]; 18.4 µM (active) in experiment [15]; 72.4 µM (active) in experiment [18]; 28.8 µM (active) in [7]. Also, the Potency is 16.4 µM [inconclusive] (active) in [9] and 40.7 µM (active) in the experiment with Aromatase (Homo sapiens). Further, the compound was called inactive in experiment [16].

Turning to `Nc1nc(N)nc(N)n1`, the Potency entry in [1], in experiment [2], in experiment [3], in experiment [4], in experiment [5] and in [6] was “inactive” throughout. The Potency result (in [7]; in experiment [8]; in experiment [10]; in [14]; with Aromatase (Homo sapiens)) was “inactive” in each case.

As for `COC(=O)c1cncn1C(C)c1ccccc1` (stereo unspecified), the Potency result in experiment [1], in [2], in experiment [3], in experiment [4], in experiment [19] and in [6] was “inactive” throughout. Further, the Potency result in experiment [7], in [8], in [9], in experiment [10], in experiment [11] and in experiment [12] was “inactive” each time. The Potency entry (in experiment [13]; in experiment [14]; in the experiment with Aromatase (Homo sapiens)) was “inactive” in each case.

Regarding `COC(C)(C)CCC[C@H](C)C/C=C/C(C)=C/C(=O)OC(C)C`, the Potency entry (in [1]; in [17]; in experiment [8]; in experiment [10]; in experiment [14]; with Aromatase (Homo sapiens)) was “inactive” in each case. The Potency in experiment [2] is 21.7 µM (active); in experiment [3] it was 24.3 µM (active); in experiment [4] it was 19.3 µM (active); in experiment [7] it was 61.1 µM (active). Besides, the compound was classed as inactive in experiment [16].

`COc1ccc(-c2ccccc2)cc1NNC(=O)OC(C)C`: the Potency result in [1], in [17], in [19], in experiment [8], in experiment [11] and in experiment [14] was “inactive” each time. In addition, in the experiment with Aromatase (Homo sapiens), the Potency entry was “inactive”. The Potency was 63.7 µM (active) in experiment [2]; 71.5 µM (active) in [3]; 28.4 µM (active) in experiment [4]; 51 µM (active) in [15]; 71.5 µM (active) in experiment [18]; 71.5 µM (active) in experiment [7].

Take `CS/C(C)=N/OC(=O)N(C)SN(C)C(=O)O/N=C(\C)SC`: the Potency entry in experiment [1], in [15], in experiment [17], in experiment [19], in [18] and in experiment [8] was “inactive” each time. Also, the Potency entry in experiment [9], in experiment [10], in experiment [11], in [12], in experiment [13] and in experiment [14] was “inactive” throughout. Also, the Potency entry with Aromatase (Homo sapiens) is “inactive”. The Potency in experiment [2] was 6.86 µM (active); in experiment [3] it was 17.2 µM (active); in [4], 15.4 µM (active); in experiment [6], 27.3 µM (active); in experiment [7] it was 27.3 µM (active). Further, in experiment [16], the compound was called inactive.
